# In PubChem BioAssay (NCI):
# Compounds without any hit were thinned out: in the full panel of roughly 83,000, 20% have a hit.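 Activity criterion: percent growth below 10, measured after cells in 96-well plates were exposed to a single compound concentration for 48 hours.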 Calls of active or inactive are those of the source.
# Tests used:
# Experiment in all cases: NCI-60 one-dose screen, 48 h (100 = growth as untreated, 0 = no growth, -100 = all killed)
# EKVX NSCLC = conditions: 10 µM unless noted
# SN12C renal = conditions: 10 µM unless noted
# UO-31 renal = conditions: 10 µM unless noted
# TK-10 renal = conditions: 10 µM unless noted
# ACHN renal = conditions: 10 µM unless noted
# CAKI-1 renal = conditions: 10 µM unless noted
# A498 renal = conditions: 10 µM
# HL-60(TB) leukemia = conditions: 10 µM unless noted
# CCRF-CEM leukemia = conditions: 10 µM unless noted
# MOLT-4 leukemia = conditions: 10 µM unless noted
# SR leukemia = conditions: 10 µM unless noted
# RPMI-8226 leukemia = conditions: 10 µM unless noted
# OVCAR-8 ovarian = conditions: 10 µM unless noted
# OVCAR-5 ovarian = conditions: 10 µM unless noted
# OVCAR-4 ovarian = conditions: 10 µM unless noted
# SK-OV-3 ovarian = conditions: 10 µM unless noted
# IGROV1 ovarian = conditions: 10 µM unless noted
# OVCAR-3 ovarian = conditions: 10 µM unless noted
# HS 578T breast = conditions: 10 µM unless noted
# SK-MEL-2 melanoma = conditions: 10 µM unless noted
Structure (SMILES),growth (EKVX NSCLC),growth (SN12C renal),growth (UO-31 renal),growth (TK-10 renal),growth (ACHN renal),growth (CAKI-1 renal),growth (A498 renal),growth (HL-60(TB) leukemia),growth (CCRF-CEM leukemia),growth (MOLT-4 leukemia),growth (SR leukemia),growth (RPMI-8226 leukemia),growth (OVCAR-8 ovarian),growth (OVCAR-5 ovarian),growth (OVCAR-4 ovarian),growth (SK-OV-3 ovarian),growth (IGROV1 ovarian),growth (OVCAR-3 ovarian),growth (HS 578T breast),growth (SK-MEL-2 melanoma)
CCNc1nc(Cl)nc(NCC)n1,86.5% (inactive),102% (inactive),77.1% (inactive),116% (inactive),102% (inactive),77.3% (inactive),95.8% (inactive),98.4% (inactive),96.8% (inactive),69.8% (inactive),75.8% (inactive),94.3% (inactive),58.9% (inactive),104% (inactive),95.6% (inactive),109% (inactive),29.4% (inactive),108% (inactive),96.8% (inactive),–
CC(C)[C@]12O[C@H]1[C@@H]1O[C@]13[C@]1(O[C@H]1C[C@H]1c4c(C(=O)c5ccccc5)oc(OC(=O)c5ccccc5)c4CC[C@@]13C)[C@@H]2O,-17.2% (active),23.7% (inactive),7.34% (active),44% (inactive),10.6% (inactive),–,-49.4% (active),-46% (active),-32.5% (active),–,–,–,6.13% (active),15.2% (inactive),21.3% (inactive),27.3% (inactive),-33% (active),-57.5% (active),-30.6% (active),–
CCN(CC)c1ccc2c(c1)OC(N)=C(C#N)C2c1cc(OC)c2c(c1)OCO2 (stereo not given),41.7% (inactive),15.1% (inactive),34.7% (inactive),59.3% (inactive),21.4% (inactive),32.7% (inactive),-4% (active),13% (inactive),–,23.7% (inactive),–,26.6% (inactive),17.6% (inactive),51.6% (inactive),43.5% (inactive),9.72% (active),24% (inactive),-30.7% (active),9.12% (active),–
O=C(Nc1ccc(Cl)cc1)Nc1nccs1,–,50.4% (inactive),40.3% (inactive),–,54.4% (inactive),22.6% (inactive),8.26% (active),-18.6% (active),6.31% (active),20.6% (inactive),27.3% (inactive),5.61% (active),24.9% (inactive),67.4% (inactive),81.1% (inactive),33.1% (inactive),33.6% (inactive),-26.6% (active),49.9% (inactive),–
CC12CC(=O)C3(SC#N)C(CCC4=CC(=O)CCC43C)C1CCC2=O (stereo not given),–,85% (inactive),39% (inactive),81.4% (inactive),49.2% (inactive),–,95.3% (inactive),43.2% (inactive),–,22.2% (inactive),86.1% (inactive),77.5% (inactive),89.6% (inactive),103% (inactive),73.8% (inactive),109% (inactive),99.2% (inactive),42.1% (inactive),–,125% (inactive)
C/C1=C/C(=O)O[C@@H]2C[C@@H](CC[C@H](C)/C=C\C=C\CC1)O[C@@](O)([C@@H]1CSC(=O)N1CO)C2,6.56% (active),47.8% (inactive),-83.5% (active),-39.1% (active),10.6% (inactive),–,-46.2% (active),28.2% (inactive),11.1% (inactive),33.4% (inactive),–,50.7% (inactive),42.8% (inactive),-3.16% (active),20.4% (inactive),-14.1% (active),–,-7.34% (active),-48.7% (active),–
